Experimental data from the supplement of paper PMC10646978.
± gives the standard deviation.

Columns and labels:
Conditions in all cases: modulator concentration 10 µM
[1] = system: RAW-Dual (murine macrophage reporter line); assay: NF-kB reporter (SEAP) activity fold change vs agonist alone; higher = enhanced NF-kB activity
Summary of the method: (§1)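 Compound reached 10 μM final in each well by pin transfer, onto RAW-Dual murine macrophage reporter cells seeded at 50 000 per well in 384-well plates. After 1 hour at 37 °C, the cells were stimulated overnight with a PRR agonist. SEAP in the supernatant was read with QUANTI-Blue at 620 nm absorbance for NF-κB, and Lucia luciferase was read with QUANTI-Luc luminescence for IRF. Each signal was turned into fold change against the mean agonist-only control on the same plate, and two replicate plates were averaged with propagated errors.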

[2] = system: RAW-Dual (murine macrophage reporter line); assay: IRF reporter (Lucia luciferase) activity fold change vs agonist alone; higher = enhanced IRF activity
Summary of the method: as §1

[3] = system: RAW-Dual (murine macrophage reporter line); assay: viability score (confluency relative to resting cells, overnight) (fraction); higher = more viable, active = viable (0.7 or more)
Summary of the method: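 In 384-well plates, RAW-Dual macrophages received compound at a final 10 μM overnight. Two confluency masks were then made with IncuCyte software from IncuCyte images of all imaged wells. The viability score is defined as confluency relative to resting cells. Passing the cutoff required both masks to lie above 70% of resting cells.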

[4] = agonist: CpG ODN 1826 0.5 ug/mL

| Structure (SMILES) | NF-kB reporter [1, 4] | NF-kB reporter ([1]; agonist: LPS 0.1 ug/mL) | NF-kB reporter ([1]; agonist: MPLA […]) | IRF reporter ([2]; agonist: 3'3'-cGAMP 10 ug/mL) | IRF reporter ([2]; agonist: LPS 0.1 ug/mL) | IRF reporter ([2]; agonist: MPLA […]) | viability score [3] |
| --- | --- | --- | --- | --- | --- | --- | --- |
| COc1cc(C)n(CCNC(=O)c2ccccc2C(F)(F)F)c(=O)c1 | 0.904 ± 0.039 | 0.933 ± 0.076 | 1.12 ± 0.06 | 1.03 ± 0.055 | 1.34 ± 0.28 | 1.51 ± 0.4 | 0.941 (active) |
| CCN(CC)c1ccc(C=NNC(=O)c2ccncc2)cc1 | 1.16 ± 0.11 | 0.926 ± 0.12 | 1.05 ± 0.06 | 0.676 ± 0.12 | 0.948 ± 0.058 | 1.11 ± 0.076 | 0.991 (active) |
| CC(C)Oc1ccc(C(=O)NC2CCN(c3ncnc4c3CCCC4)CC2)cn1 | 1.15 ± 0.086 | 1.14 ± 0.086 | 0.985 ± 0.031 | 0.939 ± 0.055 | 1.06 ± 0.083 | 1.04 ± 0.11 | 0.997 (active) |
| Cc1cccc(CS(=O)(=O)N2CCC(S(=O)(=O)c3nccn3C)CC2)c1 | 1.04 ± 0.078 | 1.02 ± 0.082 | 0.983 ± 0.038 | 1.04 ± 0.088 | 0.979 ± 0.089 | 1.05 ± 0.12 | 0.998 (active) |
| Br.CN(C)CCCC1(c2ccc(F)cc2)OCc2cc(C#N)ccc21 (stereo unspecified) | 0.81 ± 0.12 | 1.02 ± 0.29 | 0.95 ± 0.07 | 0.801 ± 0.043 | 1.37 ± 0.4 | 1.39 ± 0.24 | 0.979 (active) |
| CC(C)(C)N1CC(c2nc3ccccc3n2Cc2c(F)cccc2Cl)CC1=O (stereo unspecified) | 1.28 ± 0.094 | 1.1 ± 0.088 | 0.901 ± 0.041 | 1.2 ± 0.06 | 1.15 ± 0.1 | 1.28 ± 0.19 | 0.974 (active) |
| Cc1ccccc1Oc1ccc(S(=O)(=O)N2CCCC2)cc1 | 0.68 ± 0.03 | 1.02 ± 0.14 | 0.922 ± 0.061 | 0.385 ± 0.018 | 1.03 ± 0.14 | 1.22 ± 0.26 | 0.953 (active) |
| COC(=O)CCc1ccc(OCC(O)CNC(C)C)cc1 (stereo unspecified) [Prestw-1137] | 1.06 ± 0.087 | 1.06 ± 0.084 | 1.02 ± 0.081 | 0.951 ± 0.043 | 0.911 ± 0.067 | 0.827 ± 0.11 | 1 (active) |
| CC1CN(Cc2ccccn2)CCC1=O (stereo unspecified) | 0.988 ± 0.11 | 0.993 ± 0.064 | 1.03 ± 0.062 | 0.978 ± 0.027 | 1.58 ± 0.23 | 1.17 ± 0.12 | 1.01 (active) |
| COc1cc(O)c2c(=O)cc(-c3ccc(O)cc3)oc2c1 | 1.15 ± 0.098 | 1.04 ± 0.076 | 1.01 ± 0.024 | 0.795 ± 0.11 | 0.959 ± 0.049 | 0.798 ± 0.099 | 0.997 (active) |
| N#CC(=Cc1cc(Cl)ccc1OCc1c(F)cccc1Cl)c1nn(CCO)c(N)c1C#N | 1.37 ± 0.12 | 1.19 ± 0.072 | 0.806 ± 0.063 | 0.497 ± 0.03 | 0.931 ± 0.11 | 0.787 ± 0.049 | 0.164 (inactive) |
| O=C1c2ccccc2C(=O)C1c1ccccc1 | 1.36 ± 0.21 | 1.01 ± 0.085 | 1.32 ± 0.15 | 0.856 ± 0.03 | 1.18 ± 0.1 | 0.968 ± 0.14 | 0.996 (active) |
| CCN(CC)c1nc(Nc2ccc([N+](=O)[O-])cc2)nc(N(CC)CC)n1 | 0.635 ± 0.04 | 1.07 ± 0.069 | 0.953 ± 0.058 | 0.972 ± 0.044 | 1.16 ± 0.12 | 1.01 ± 0.12 | 0.998 (active) |
